# “And” between values parts separate entries of the source, which are not always exact repeats. Identical values can stand only once. The campaign covered roughly 1,300 compounds. About 1,000 (77%) were called active. Another 7% or so got no clear call; they are omitted. The set was probably picked from earlier hits. This is one part of the list. A number with no mark means an inactive call. Calls come from the whole dose curve; as a rule, active = well fitted inhibition curve with a large enough effect; inconclusive = small, poorly fitted or top-dose-only effect; inactive = no such curve, though single readings can be large or run the other way.
# Assay: qHTS of small molecules that selectively kill Giardia lamblia: Hit Validation.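 Note: viability measured as ATP content by luminescence so killing lowers signal; nearly all actives have a fitted effect of over 65% in size.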
# Details: Giardia lamblia trophozoite viability, dose-response; series mostly up to 38.3 µM; activity change, negative = killing: at the top concentration
# In short: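 Compounds were tested on trophozoites seeded at 100 cells/well and held 48 hrs at 37 deg C anaerobically. An ATP-based luminescent kit measured the remaining live cells.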
# % is set by controls: 0 for no effect and ±100 for the full control effect; potency is the fitted concentration of half-maximal effect.
Structure (SMILES),Potency,"activity change, negative = killing"
CCCn1c(C)cc(C(=O)COc2ccc(C)nc2[N+](=O)[O-])c1C,1.03 µM (active),
COc1ccc(N2CCCC2)c(NC(=O)c2ccc([N+](=O)[O-])o2)c1,0.516 µM (active),
Cn1nc(-c2ccc(Cl)cc2)nc2c(=O)n(C)c(=O)nc1-2,0.13 µM (active),
O=C(CSc1ccsc1[N+](=O)[O-])NCCc1ccc(Cl)cc1,1.3 µM (active),
Cn1c([N+](=O)[O-])cnc1COC(N)=O,1.16 µM (active),
O=C(Nc1cccc(S(=O)(=O)N2CCCCC2)c1)c1ccc([N+](=O)[O-])o1,0.729 µM (active),
O=C(CN1C(=O)c2ccccc2S1(=O)=O)c1ccc2c(c1)OCCCO2,1.03 µM (active),
COc1cccc(NC2c3ccccc3C(=O)N2Cc2ccco2)c1 (stereo not drawn),,-6.92%
CC(C)CNC(=S)NC(=O)c1csc([N+](=O)[O-])c1,1.3 µM (active),
C(=C\c1nc2ccccc2s1)/c1ccc2c(c1)OCO2,2.31 µM (active),
O=C(Nc1nnc(SCC(=O)N2CCOCC2)s1)c1ccccc1Cl,5.79 µM (active),
O=c1c2c(-c3ccccc3)csc2ncn1/N=C/c1ccc(O)c([N+](=O)[O-])c1,2.9 µM (active),
Cc1[nH]n(C2=NCCS2)c(=O)c1N=Nc1cccc(C(F)(F)F)c1,6.5 µM (active),
COc1ccc(OCc2nnc3n2N=C(c2ccc(OC)cc2)CS3)cc1,,-24.4%
COc1cc2nc(N3CCN(c4cc(C)ccc4C)CC3)nc(N)c2cc1OC,4.1 µM (active),
O=C(Nc1ccc(Cc2ccncc2)cc1)c1ccc([N+](=O)[O-])o1,1.16 µM (active),
Cc1ccnc(NC(=O)c2ccc3c(c2)OCO3)c1,2.59 µM (active),
CC(=O)NC(Cc1cccc(C)c1)C(=O)NC1CCN(c2ncccc2[N+](=O)[O-])CC1 (stereo not drawn),4.6 µM (active),
Cc1ccccc1-c1nc2c(=O)n(C)c(=O)nc-2n(C)n1,0.115 µM (active),
O=[N+]([O-])c1cc(S(=O)(=O)Nc2cccc(Cl)c2)ccc1N/N=C/c1ccc(N2CCOCC2)cc1,6.5 µM (active),
COc1ccc2nc3cc(Cl)ccc3c(Nc3ccc(O)c(CN4CCN(C)CC4)c3)c2c1,10.3 µM (active),
N#C/C(=C(/O)c1ccc([N+](=O)[O-])o1)c1nc2ccccc2[nH]1,0.326 µM (active),

Structure (SMILES),Potency,"activity change, negative = killing"
COc1ccccc1NCCC(=O)OCC(=O)NC1CCCCCC1,,-3.6%
CC(=O)N(/N=C/c1ccc([N+](=O)[O-])o1)c1nc2ccccc2c(=O)n1-c1ccccc1,1.03 µM (active),
O=[N+]([O-])c1ccc(/C=C/c2ccnc3ccccc23)c([N+](=O)[O-])c1,7.29 µM (active),
O=C(CN1CCN(c2ccccc2)CC1)Nc1scc2c1c(=O)oc1ccccc12,,-5.04%
CCOC(=O)N/N=C\c1ccc([N+](=O)[O-])o1,1.3 µM (active),
CCOC(=O)C1CCN(C(=O)c2c(C)oc3c2C(=O)c2ccccc2C3=O)CC1,2.05 µM (active),
O=C1NCCN1c1ncc([N+](=O)[O-])s1,0.103 µM (active),
COc1ccc2c3n([n+]([O-])c2c1)CCN=C3c1cc(Cl)c(N)c(Cl)c1,0.183 µM (active),
O=C(CN1C(=O)c2ccccc2S1(=O)=O)c1ccc2c(c1)OCCO2,2.9 µM (active),
Clc1ccccc1CSc1nc2ccncc2[nH]1,3.65 µM (active),
CN(C)C(=O)CCc1ccc2c3c([nH]c2c1)[C@]1(CCC2CCCC2)[C@@H](C(=O)N2CCOCC2)C[C@H](CC(=O)NCCN2CCOCC2)C(=O)N1CC3,,-13.7%
CC(NCCN(C)C)C1CCC2C3CCc4cc(O)ccc4C3CCC12C (stereo not drawn),1.16 µM (active),
Fc1ccc(CN2CC[C@H]3C=CCc4cccc(c43)C2)cc1,,-8.09%
O=C1c2ccccc2C(=O)C1c1cc2ccccc2cn1,1.45 µM (active),
COc1ccc(-c2nc3c(=O)n(C)c(=O)nc-3n(C)n2)cc1,0.163 µM (active),
Cc1ncc([N+](=O)[O-])n1CC(O)CCl (stereo not drawn),1.16 µM (active),
Cc1c(Nc2nc3ccccc3n3cnnc23)cccc1[N+](=O)[O-],9.18 µM (active),
CC1CC(C)CN(C(=O)/C=C/c2ccc([N+](=O)[O-])s2)C1 (stereo not drawn),4.6 µM (active),
O=[N+]([O-])c1ccc(COn2nnc3ccccc32)cc1,1.63 µM (active),
O=C(O)c1ccc(NC(=O)c2cc3ccccc3o2)cc1,6.5 µM (active),
O=[N+]([O-])c1cc(S(=O)(=O)N2CCOCC2)ccc1NS(=O)(=O)c1ccccc1,1.83 µM (active),
C=CCNc1ncnc2sc(SC)nc12,,-20.1%

Structure (SMILES),Potency,"activity change, negative = killing"
CS(=O)(=O)N1CCN(c2ccc([N+](=O)[O-])c3cccnc23)CC1,1.03 µM (active),
O=C(Nc1ccc2c(c1)nc1n2CCSC1)c1ccco1,4.6 µM (active),
Cc1ccc(-n2nc3c(N4CCC(C(=O)NCc5cccc(F)c5)CC4)nnc(C)c3c2C)cc1,,-12.7%
CCS(=O)(=O)Nc1cccc(C2=NN(S(=O)(=O)c3ccc(C)cc3)C(c3ccco3)C2)c1 (stereo not drawn),,3.24%
CC(=O)c1cccc(NC(=O)c2ccc([N+](=O)[O-])o2)c1,1.16 µM (active),
Cc1ccc(OCC(=O)Nc2nc(C)c(Cl)cc2Cl)c([N+](=O)[O-])n1,5.79 µM (active),
COc1cc2nc(N3CCCCC3)nc(NC3CCN(Cc4ccccc4)CC3)c2cc1OC,2.05 µM (active),
O=C(c1ccc([N+](=O)[O-])o1)N1CCCCCC1,3.65 µM (active),
CC1=NN(c2nc3ccccc3[nH]2)C(=O)/C1=C/N(C)C,3.65 µM (active),
O=C(NCC1CCN(Cc2ccc(F)cc2)CC1)Nc1cc(F)ccc1F,,-28.9%
CCOc1ccc2nc(NC(=O)c3c([N+](=O)[O-])cnn3CC)sc2c1,1.83 µM (active),
O=C1c2cc([N+](=O)[O-])cc3cc([N+](=O)[O-])cc(c23)C(=O)N1c1ccccn1,1.83 µM (active),
CC(NC(=O)COc1cccnc1[N+](=O)[O-])c1ccc(F)cc1 (stereo not drawn),5.79 µM (active),
O=[N+]([O-])c1ccc(CN2CCN(c3ccccc3)CC2)o1,0.818 µM (active),
O=C(COc1cccnc1[N+](=O)[O-])Nc1cc(S(=O)(=O)N2CCCCC2)ccc1Cl,1.45 µM (active),
O=[N+]([O-])c1cccc(S(=O)(=O)c2ccc(NCCOCCO)c([N+](=O)[O-])c2)c1,1.63 µM (active),
CC12CN3CC(C)(CN(C1)C3c1ccc([N+](=O)[O-])o1)C2 (stereo not drawn),1.3 µM (active),
Clc1ccc2oc(-c3ccccc3)cc(=NCCCN3CCOCC3)c2c1,0.818 µM (active),
CCOC(=O)CSc1ccc(C(=O)NCCCN2CCOCC2)cc1[N+](=O)[O-],18.3 µM (active),
COc1ccc(C(=O)c2c3ccc([N+](=O)[O-])cc3[n+]([O-])n2CCCN)cc1,7.29 µM (active),
Cc1cc(C(=O)N/N=C/c2ccc([N+](=O)[O-])s2)c2ccccc2n1,2.9 µM (active),
O=C(Nc1ccc2[nH]ccc2c1)c1ccccc1,2.05 µM (active),

Structure (SMILES),Potency,"activity change, negative = killing"
Cc1[nH]n(S(=O)(=O)Cc2ccccc2)c(=O)c1N=Nc1ccccc1Cl,2.31 µM (active),
CC(C)C(=O)N1CCN(c2ccccc2NC(=O)c2ccc([N+](=O)[O-])o2)CC1,1.16 µM (active),
O=C(N/N=C/c1ccc([N+](=O)[O-])s1)c1ccccc1Br,1.63 µM (active),
Cc1ccc(OCC(=O)c2cc(C)n(Cc3cccs3)c2C)c([N+](=O)[O-])n1,0.818 µM (active),
COc1ccc(S(=O)(=O)N2CCN(C(=O)c3ccc([N+](=O)[O-])o3)CC2)cc1,1.3 µM (active),
O=[N+]([O-])c1nn(-c2ccccc2)[n+]([O-])c1N1CCN(c2ccccc2F)CC1,1.16 µM (active),
COc1ccc(-c2cc3nc[nH]c(=O)c3s2)cc1,4.6 µM (active),
Clc1ccc2c(N/N=C/c3ccccc3Br)ccnc2c1,1.63 µM (active),
COc1cc(/C=C/c2onc(C)c2[N+](=O)[O-])cc(OC)c1OC,2.05 µM (active),
CCOC(=O)C1CCN(c2c([N+](=O)[O-])c(C(Cl)Cl)nn2-c2ccccc2)CC1,2.9 µM (active),
N/C(=N/OC(=O)c1ccccc1Cl)c1ncc([N+](=O)[O-])s1,1.63 µM (active),
Cc1ccc(NC(=O)C2CCN(S(=O)(=O)c3cc([N+](=O)[O-])ccc3Cl)CC2)nc1,4.6 µM (active),
CC(=O)c1ccc(NC(=O)COC(=O)c2ccccc2N=Nc2ccc(N(C)C)cc2)cc1,3.26 µM (active),
O=C(Nc1ccccc1Cl)c1ccc([N+](=O)[O-])o1,1.3 µM (active),
Cc1cc(C(=O)N/N=C/c2ccc(O)c([N+](=O)[O-])c2)n[nH]1,6.5 µM (active),
Cc1ncc([N+](=O)[O-])n1CCO,4.1 µM (active) and 4.6 µM (active),
CC(=O)Nc1ccc(NC(=O)c2c([N+](=O)[O-])cnn2C)cc1,1.3 µM (active),
Nc1ccc(/C=C/c2nccc3ccccc23)cc1,3.26 µM (active),
O=[N+]([O-])c1ccc(/C=N/Nc2ncccc2[N+](=O)[O-])s1,2.31 µM (active),
CC(NC(=O)Cn1cc(Br)c([N+](=O)[O-])n1)c1ccccc1 (stereo not drawn),0.516 µM (active),
N#CC1C=Cc2c(ccc3ccccc23)N1C(=O)c1ccccc1 (stereo not drawn),1.63 µM (active),
CCN(CC)CC(=O)c1c(C)n(C)c2ccc(OC)cc12,,0.629%

# Reference: PubChem BioAssay AID588397 (National Center for Advancing Translational Sciences (NCATS), 2011)
